# Measured values published in PubChem BioAssay (Tox21).
# Records with an inconclusive call do not appear. Calls of active or inactive are those of the source. Unless noted, calls come from the whole dose curve; as a rule, active = well fitted curve in the direction sought with a large enough effect in the repeat runs; inconclusive = weak or mixed curves; inactive = no such curve, though single readings can be large; an effect the other way counts as inactive or inconclusive.
# Target: Estrogen receptor (Homo sapiens) (UniProt P03372)
# Sequence (P03372 whole entry, looked up): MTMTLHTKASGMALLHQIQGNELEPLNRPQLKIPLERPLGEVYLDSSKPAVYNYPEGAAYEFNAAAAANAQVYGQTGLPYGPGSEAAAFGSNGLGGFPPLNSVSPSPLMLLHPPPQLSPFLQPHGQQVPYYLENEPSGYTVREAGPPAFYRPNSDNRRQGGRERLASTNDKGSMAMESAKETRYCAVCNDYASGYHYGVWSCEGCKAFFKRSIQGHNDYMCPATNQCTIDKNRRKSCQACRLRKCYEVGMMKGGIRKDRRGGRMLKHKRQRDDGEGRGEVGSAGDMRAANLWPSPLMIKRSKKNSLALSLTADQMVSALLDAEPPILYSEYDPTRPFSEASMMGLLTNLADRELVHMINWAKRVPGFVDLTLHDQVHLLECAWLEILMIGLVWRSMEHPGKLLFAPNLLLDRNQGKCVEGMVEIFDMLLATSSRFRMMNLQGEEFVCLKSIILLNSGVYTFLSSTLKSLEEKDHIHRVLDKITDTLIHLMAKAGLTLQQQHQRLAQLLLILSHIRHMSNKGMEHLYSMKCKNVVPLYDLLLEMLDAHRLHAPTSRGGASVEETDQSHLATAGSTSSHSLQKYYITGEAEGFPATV
# Assay: qHTS assay to identify small molecule antagonists of the estrogen receptor alpha (ER-alpha) signaling pathway using the BG1 cell line in the presence of 0.1 nM 17-beta-estradiol (AID 1259244); note: nearly all actives have a fitted effect of over 50% in size
# Conditions: VM7Luc4E2 (BG1) ERE-luciferase, antagonist mode, 0.1 nM E2, 22 h; series mostly up to 92.4 µM; activity change, negative = inhibition: at the top concentration
# How it was run: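 Luciferase luminescence (ONE-Glo, 30 min at room temperature) was read after 22 hr at 37C exposure to compounds plus 17beta-estradiol at 0.1 nM final. Cells were VM7Luc4E2 with endogenous ER-alpha and an ERE-driven luciferase, pre-cultured 5 days in hormone-depleted medium.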
# % is set by controls: 0 for no effect and ±100 for the full control effect.
row,SMILES,"activity change, negative = inhibition"
1,Cc1ccc(O)c([N+](=O)[O-])c1,0% (inactive)
2,CN(C)CCC[C@@]1(c2ccc(F)cc2)OCc2cc(C#N)ccc21,7.79% [at 42.5 µM] (inactive)
3,CC(=O)SCC(CC(=O)c1ccc(C)cc1)C(=O)O (stereo not drawn),20% [at 42.5 µM] (inactive)
4,CC(C)(C)C(=O)CCc1ccc(Cl)cc1,-2.32% (inactive)
5,Nc1ccc(C(=O)NCC(=O)O)cc1,-10.2% [at 42.5 µM] (inactive)
6,C[n+]1ccccc1/C=N/O,1.55% [at 42.5 µM] (inactive)
7,COc1cc2nc(N3CCN(C(=O)C4CCCO4)CC3)nc(N)c2cc1OC (stereo not drawn),-3.17% [at 42.5 µM] (inactive)
8,COc1cnc(NS(=O)(=O)c2ccc(N)cc2)nc1,-1.3% [at 42.5 µM] (inactive)

# Test system: not listed separately
# Assay: qHTS assay to identify small molecule phospholipidosis (PLD) inducers (AID 1259344; active = well fitted curve in the direction sought with a large enough effect; an effect the other way counts as inactive or inconclusive)
# Conditions: HepG2 phospholipidosis, LipidTOX Red imaging, 24 h; series mostly up to 38.3 µM; PLD induction: at the top concentration
# How it was run: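 Image-based: LipidTOX Red pit count/intensity per well and per cell; HepG2, 24 h compound at 37 C, PFA fixation, Hoechst counterstain.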
row,SMILES,PLD induction
1,CC[C@@]1(c2ccccc2)NC(=O)N(C)C1=O,0.0698% (inactive)
2,CCCOc1ccc(C(=O)OCCN(CC)CC)cc1N,26.5% (inactive)
3,O=C(O)Cc1ccccc1Oc1ccc(Cl)cc1Cl,11.4% (inactive)
4,NCC1CCC(C(=O)Oc2ccc(CCC(=O)O)cc2)CC1 (stereo not drawn),3.03% (inactive)
5,C=CCN1CCc2nc(N)sc2CC1,-0.0221% (inactive)
6,COc1ccc2cc(CCC(C)=O)ccc2c1,-1.77% [at 15.5 µM] (inactive)
7,C/C(=N\O)c1ccc(OCC(=O)N2CCCCC2)cc1,-1.23% (inactive)
8,CN(C)CCc1c[nH]c2ccc(C[C@H]3COC(=O)N3)cc12,-0.945% (inactive)
9,CCCCN=C(N)N=C(N)N,-0.705% (inactive)
10,CN(C)CCC[C@@]1(c2ccc(F)cc2)OCc2cc(C#N)ccc21,2.47% (inactive)
11,O=C(O)P(=O)(O)O,0.0696% (inactive)
12,CC(=O)SCC(CC(=O)c1ccc(C)cc1)C(=O)O (stereo not drawn),-1.85% (inactive)
13,Nc1ccc(C(=O)NCC(=O)O)cc1,0.269% [at 15.5 µM] (inactive)
14,NC(=O)CC[C@@H](N)C(=O)O,5.36% (inactive)
15,C[n+]1ccccc1/C=N/O,-0.524% [at 15.5 µM] (inactive)
16,COc1cc2nc(N3CCN(C(=O)C4CCCO4)CC3)nc(N)c2cc1OC (stereo not drawn),-0.113% (inactive)
17,COc1cnc(NS(=O)(=O)c2ccc(N)cc2)nc1,1.6% [at 15.5 µM] (inactive)

# Test system: not listed separately
# Assay: qHTS assay to identify small molecule HDAC inhibitors (AID 1259364); note: nearly all actives have a fitted effect of over 45% in size; note: potency is the fitted concentration of half-maximal effect; for activity change, negative = inhibition: top concentration of the series differs between compounds
# Conditions: HCT-116 HDAC-Glo I/II luminescence, 2 h; series mostly up to 92.4 µM; activity change, negative = inhibition: at the top concentration
# How it was run: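 Luminescence read after 30 min room-temperature HDAC-Glo incubation measures cellular class I/II HDAC activity. Compounds were applied for 2 hr at 37 C to HCT-116 wild-type cells seeded the day before.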
SMILES,"activity change, negative = inhibition",Potency
CC[C@@]1(c2ccccc2)NC(=O)N(C)C1=O,1.54% [at 42.5 µM] (inactive),–
CC(=O)Oc1ccc(C(C)=O)cc1,-0.0868% (inactive),–
Cc1ccc(N)nc1,3.04% (inactive),–
CCCOc1ccc(C(=O)OCCN(CC)CC)cc1N,-4.28% [at 42.5 µM] (inactive),–
CCCCCCC(O)CO (stereo not drawn),-0.235% (inactive),–
CC(=O)OC/C=C(/C)CCC=C(C)C,7.34% (inactive),–
CC(C)(C)OC(=O)c1ccccc1C(=O)O,0.88% (inactive),–
CC1=C(O)C(=O)CO1,2.08% (inactive),–
Cc1cc(=O)oc2cc(O[C@@H]3SC[C@@H](O)[C@H](O)[C@H]3O)ccc12,-0.118% [at 42.5 µM] (inactive),–
C=CCN1CCc2nc(N)sc2CC1,4.64% [at 42.5 µM] (inactive),–
CC(C)c1cc(C(C)C)cc(C(C)C)c1,1.96% (inactive),–
COC(=O)c1ccc(NC(C)=O)cc1OC,6.9% [at 42.5 µM] (inactive),–
C=COCCCCO,5.54% (inactive),–
C/C(=N\O)c1ccc(OCC(=O)N2CCCCC2)cc1,–,8.41 µM (active)
Cc1cccc(N)n1,8.25% (inactive),–
CN(C)CCc1c[nH]c2ccc(C[C@H]3COC(=O)N3)cc12,-3.94% [at 42.5 µM] (inactive),–
CC(=O)/C=C/C=C1/C2CCC(C2)C1(C)C (stereo not drawn),-0.0488% [at 42.5 µM] (inactive),–
Cc1ccc(O)c([N+](=O)[O-])c1,2.38% (inactive),–
CCCCN=C(N)N=C(N)N,-11.4% [at 42.5 µM] (inactive),–
CN(C)CCC[C@@]1(c2ccc(F)cc2)OCc2cc(C#N)ccc21,4.35% [at 42.5 µM] (inactive),–
O=C(O)P(=O)(O)O,-4.07% [at 42.5 µM] (inactive),–
CC(=O)SCC(CC(=O)c1ccc(C)cc1)C(=O)O (stereo not drawn),-17.3% [at 42.5 µM] (inactive),–
CC(C)(C)C(=O)CCc1ccc(Cl)cc1,-0.0822% (inactive),–
Nc1ccc(C(=O)NCC(=O)O)cc1,8.08% [at 42.5 µM] (inactive),–
NC(=O)CC[C@@H](N)C(=O)O,1.38% [at 42.5 µM] (inactive),–
C[n+]1ccccc1/C=N/O,2.58% [at 42.5 µM] (inactive),–
COc1cc2nc(N3CCN(C(=O)C4CCCO4)CC3)nc(N)c2cc1OC (stereo not drawn),–,3.35 µM (active)
COc1cnc(NS(=O)(=O)c2ccc(N)cc2)nc1,0.475% [at 42.5 µM] (inactive),–
